Assay results from PubChem BioAssay (Tox21).
Inconclusive results are not listed. Activity calls are given as the source filed them. Unless noted, calls follow the shape of the dose curve; as a rule, active = well fitted curve in the direction sought with a large enough effect in the repeat runs; inconclusive = weak or mixed curves; inactive = no such curve, though single readings can be large; an effect the other way counts as inactive or inconclusive.

What was measured:
[1] = A CellTox Green Cytotoxicity Assay to monitor cytotoxicity in HEK293 cells - 32 hour (AID 1224881); also: nearly all actives have a fitted effect of over 40% in size
Summary of the method: (§1)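 Read-out: fluorescence of a cell-impermeant cyanine dye staining DNA of dead cells, proportional to cytotoxicity. HEK293, 600 cells/well with reagent, compound (23 nL DMSO) added after 5 h; reads at 0, 8, 16, 24, 32, 40 h.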

[2] = A CellTox Green Cytotoxicity Assay to monitor cytotoxicity in HepG2 cells - 0 hour (AID 1224882); also: nearly all actives have a fitted effect of over 35% in size
Summary of the method: (§2)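 HepG2, 600 cells/well premixed w/ CellTox Green; 5 h settle, 37 C/5% CO2; pintool cpd add (DMSO); 37 C, 40 h; fluorescence read at 0, 8, 16, 24, 32, 40 h.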

[3] = qHTS RealTime-Glo MT Cell Viability Assay in HepG2 cells - 16 hour (AID 1224885); also: nearly all actives have a fitted effect of over 50% in size
Summary of the method: (§3)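 Cell number in HepG2 cultures estimated from NanoLuc luminescence generated by metabolic reduction of a prosubstrate by living cells. The homogeneous, nonlytic format allowed repeated reads at 0, 8, 16, 24, 32 and 40 h of compound exposure.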

[4] = A CellTox Green Cytotoxicity Assay to monitor cytotoxicity in HEK293 cells - 16 hour (AID 1224888); also: nearly all actives have a fitted effect of over 35% in size
Summary of the method: as §1

[5] = qHTS RealTime-Glo MT Cell Viability Assay in HepG2 cells - 0 hour (AID 1224889); also: nearly all actives have a fitted effect of over 50% in size
Summary of the method: as §3

[6] = A CellTox Green Cytotoxicity Assay to monitor cytotoxicity in HepG2 cells - 8 hour (AID 1224890); also: nearly all actives have a fitted effect of over 45% in size
Summary of the method: as §2

[7] = qHTS assay to identify small molecule antagonists of the estrogen receptor alpha (ER-alpha) signaling pathway using the BG1 cell line in the presence of 0.1 nM 17-beta-estradiol - cell viability counter screen (AID 1259241); also: nearly all actives have a fitted effect of over 40% in size
Summary of the method: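 Live-cell protease activity (CellTiter-Fluor fluorescence, 30 min) was read in the same wells after VM7Luc4E2 cells had been exposed to compounds with 0.1 nM 17beta-estradiol for 22 hr at 37C.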

[8] = qHTS assay to identify small molecule antagonists of the androgen receptor (AR) signaling pathway using the MDA cell line in the presence of 0.5 nM R1881 - cell viability counter screen (AID 1259242); also: nearly all actives have a fitted effect of over 45% in size
Summary of the method: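 Live-cell protease fluorescence, CellTiter-Fluor, 30 min at 37C. Cells: MDA-kb2, 3,000/well, preincubated 5 hr. Compounds plus 0.5 nM R1881 final, 16 hr, 37C, 0% CO2.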

[9] = qHTS assay to identify small molecule HDAC inhibitors (AID 1259364);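 also: wild-type HCT-116 cells with endogenous class I/II HDAC activity; top concentration of the series differs between compounds; nearly all actives have a fitted effect of over 45% in size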
Summary of the method: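 HCT-116 (wild type), 1,500 cells/well, overnight; compound 2 hr 37C 5% CO2; HDAC-Glo I/II reagent 30 min RT; luminescence readout.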

[10] = qHTS assay to identify small molecule HDAC inhibitors - cell viability counter screen (AID 1259365); also: series mostly up to about 92 µM; nearly all actives have a fitted effect of over 50% in size
Summary of the method: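 HCT-116 (wild type), 1,500 cells/well, overnight 37C/5% CO2; compound in DMSO 2hr; CellTiter-Glo 30min RT; luminescence read.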

[11] = qHTS assay to identify small molecule agonists of the sonic hedgehog signaling (Shh) pathway - cell viability counter screen (AID 1259366); also: nearly all actives have a fitted effect of over 50% in size; also: potency is read from the fitted curve at half-maximal effect
Summary of the method: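 CellTiter-Fluor fluorescence read-out, 1 hr at 37C, added after 23hr compound exposure. Cells: 3T3 Gli1-Luc, an NIH/3T3 clone with stably integrated Gli1-Luc reporter, plated 4hr before compound.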

[12] = qHTS assay to identify small molecule antagonists of the sonic hedgehog signaling (Shh) pathway - cell viability counter screen (AID 1259367); also: nearly all actives have a fitted effect of over 55% in size; also: potency is read from the fitted curve at half-maximal effect
Summary of the method: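 CellTiter-Fluor signal in conditioned medium-stimulated 3T3 Gli1-Luc cells, 23 hr compound exposure, 37C.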

[13] = qHTS assay to identify small molecule agonists of the sonic hedgehog signaling (Shh) pathway (AID 1259368; calls by dose curve;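 also: NIH/3T3-derived 3T3Gli1-Luc cells carrying a stable Gli1-driven firefly luciferase reporter; series mostly up to about 92 µM; nearly all actives have a fitted effect of over 15% in size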)
Summary of the method: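 Read-out: firefly luciferase luminescence from a Gli1 response element reporter stably integrated in NIH/3T3-derived 3T3Gli1-Luc cells, measured 30 min at room temperature after reagent addition. Compound exposure lasted 24 hr at 37 C, 5% CO2.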

[14] = A CellTox Green Cytotoxicity Assay to monitor cytotoxicity in HepG2 cells - 32 hour (AID 1224883); also: nearly all actives have a fitted effect of over 50% in size
Summary of the method: as §2

[15] = A CellTox Green Cytotoxicity Assay to monitor cytotoxicity in HEK293 cells - 8 hour (AID 1224884); also: nearly all actives have a fitted effect of over 35% in size
Summary of the method: as §1

[16] = qHTS RealTime-Glo MT Cell Viability Assay in HEK293 cells - 24 hour (AID 1224886); also: nearly all actives have a fitted effect of over 50% in size; also: potency is read from the fitted curve at half-maximal effect; as to activity change, negative = cytotoxicity: top concentration of the series differs between compounds
Summary of the method: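 Homogeneous bioluminescent viability format in HEK293 cells (600 cells/well). Following 5 h at 37 C/5% CO2, 23 nL compound was pintooled; the signal was measured repeatedly during 40 h incubation.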

[17] = qHTS RealTime-Glo MT Cell Viability Assay in HEK293 cells - 8 hour (AID 1224887)
Summary of the method: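 Luminescence readout at each listed time point; HEK293, 600 cells/well, RealTime-Glo MT reagent added with cells; compounds pinned (23 nL in DMSO) after 5 h at 37 C; continuous culture at 37 C.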

[18] = biological target: Estrogen receptor (Homo sapiens) (UniProt P03372); experiment: qHTS assay to identify small molecule antagonists of the estrogen receptor alpha (ER-alpha) signaling pathway using the BG1 cell line in the presence of 0.1 nM 17-beta-estradiol (AID 1259244); also: nearly all actives have a fitted effect of over 50% in size
Summary of the method: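 Luminescence after ONE-Glo (30 min, room temperature) measured ERE-luciferase activity in VM7Luc4E2 cells treated 22 h with compound and 0.1 nM final 17beta-estradiol as stimulator.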

[19] = biological target: Androgen receptor (Homo sapiens) (UniProt P10275); experiment: qHTS assay to identify small molecule antagonists of the androgen receptor (AR) signaling pathway using the MDA cell line in the presence of 0.5 nM R1881 (AID 1259243); also: nearly all actives have a fitted effect of over 50% in size
Summary of the method: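 MDA-kb2, MMTV-luc (AR/GR elements); 3,000 cells/well; cpd + 0.5 nM R1881 final; 16 hr 37C, 0% CO2; ONE-Glo 30 min RT; luminescence.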

[20] = qHTS assay to identify small molecule phospholipidosis (PLD) inducers (AID 1259344; active = well fitted curve in the direction sought with a large enough effect; an effect the other way counts as inactive or inconclusive)
Summary of the method: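 Accumulated phospholipid, stained red by LipidTOX during 24 h compound treatment of HepG2 cells at 37 C, is quantified from images as pit number and intensity, normalised per cell using Hoechst-stained nuclei.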
% is scaled to controls: 0 for no effect and ±100 for the full control effect.

Sequence of Estrogen receptor (Homo sapiens) (P03372 whole entry, looked up): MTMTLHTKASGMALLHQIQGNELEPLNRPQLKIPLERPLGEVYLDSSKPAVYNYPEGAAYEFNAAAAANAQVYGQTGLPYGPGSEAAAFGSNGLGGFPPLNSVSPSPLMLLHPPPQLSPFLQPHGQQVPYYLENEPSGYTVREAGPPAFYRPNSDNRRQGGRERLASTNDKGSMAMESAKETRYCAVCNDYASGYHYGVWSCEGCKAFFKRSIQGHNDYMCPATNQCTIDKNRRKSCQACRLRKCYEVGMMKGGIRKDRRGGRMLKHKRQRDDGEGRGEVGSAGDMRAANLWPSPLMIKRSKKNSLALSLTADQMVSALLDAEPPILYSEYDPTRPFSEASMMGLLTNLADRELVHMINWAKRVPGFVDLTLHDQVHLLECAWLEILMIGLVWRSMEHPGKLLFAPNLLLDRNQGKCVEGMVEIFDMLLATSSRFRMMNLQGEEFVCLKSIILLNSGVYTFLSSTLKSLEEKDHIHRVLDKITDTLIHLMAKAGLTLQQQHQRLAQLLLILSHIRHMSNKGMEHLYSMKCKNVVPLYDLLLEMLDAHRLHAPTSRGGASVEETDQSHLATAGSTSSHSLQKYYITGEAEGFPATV
Sequence of Androgen receptor (Homo sapiens) (P10275 whole entry, looked up): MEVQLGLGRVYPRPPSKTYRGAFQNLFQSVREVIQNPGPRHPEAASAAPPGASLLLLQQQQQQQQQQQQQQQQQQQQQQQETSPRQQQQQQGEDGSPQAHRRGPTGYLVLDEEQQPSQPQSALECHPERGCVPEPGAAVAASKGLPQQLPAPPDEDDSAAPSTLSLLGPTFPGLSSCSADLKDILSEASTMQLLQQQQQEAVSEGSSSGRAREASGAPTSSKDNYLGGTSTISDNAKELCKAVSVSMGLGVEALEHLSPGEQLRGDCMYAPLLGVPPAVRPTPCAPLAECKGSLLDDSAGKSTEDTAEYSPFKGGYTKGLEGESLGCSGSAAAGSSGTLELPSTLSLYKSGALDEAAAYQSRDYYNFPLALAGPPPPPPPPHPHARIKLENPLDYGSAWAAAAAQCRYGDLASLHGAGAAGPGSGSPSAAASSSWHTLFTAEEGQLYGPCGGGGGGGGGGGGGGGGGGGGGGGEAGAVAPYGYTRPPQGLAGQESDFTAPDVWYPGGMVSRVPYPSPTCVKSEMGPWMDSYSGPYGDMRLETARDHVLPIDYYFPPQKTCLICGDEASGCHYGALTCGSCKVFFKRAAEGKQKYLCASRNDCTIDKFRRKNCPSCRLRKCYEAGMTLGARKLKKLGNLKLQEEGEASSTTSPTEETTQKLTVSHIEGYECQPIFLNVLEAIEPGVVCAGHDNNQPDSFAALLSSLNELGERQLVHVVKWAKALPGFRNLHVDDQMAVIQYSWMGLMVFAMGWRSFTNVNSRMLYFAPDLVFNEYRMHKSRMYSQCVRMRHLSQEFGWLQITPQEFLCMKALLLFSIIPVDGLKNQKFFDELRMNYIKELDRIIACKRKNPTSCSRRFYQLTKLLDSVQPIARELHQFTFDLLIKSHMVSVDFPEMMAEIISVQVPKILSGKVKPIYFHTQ

c1ccc(C(O[C@@H]2CCCN(CCc3ccc4c(c3)OCO4)C2)c2ccccc2)cc1
inactive: Potency [1] | Potency [2] | Potency [3] | Potency [4] | Potency [5] | Potency [6] | Potency [7] | Potency [8] | Potency [9] | Potency [10] | Potency [11] | Potency [12] | Potency [13]

C=CC(=O)OCCOC(=O)C=C
active: Potency [16] 43.6 µM
inactive: Potency [2] | Potency [14] | Potency [15] | Potency [3] | Potency [17] | Potency [4] | Potency [6] | Potency [7] | Potency [8] | Potency [18] | Potency [9] | Potency [10] | Potency [11] | Potency [12] | Potency [13]

OCC(F)(F)F
inactive: Potency [2] | Potency [14] | Potency [15] | Potency [3] | Potency [16] | Potency [17] | Potency [4] | Potency [5] | Potency [6] | Potency [7] | Potency [8] | Potency [9] | Potency [10] | Potency [11] | Potency [12] | Potency [13]

CCc1ccc(Br)cc1
inactive: Potency [2] | Potency [14] | Potency [15] | Potency [3] | Potency [16] | Potency [17] | Potency [4] | Potency [6] | Potency [7] | Potency [8] | Potency [18] | Potency [9] | Potency [10] | Potency [11] | Potency [12]

CCCC(=O)OC(C)(C)Cc1ccccc1
inactive: Potency [1] | Potency [2] | Potency [15] | Potency [3] | Potency [16] | Potency [17] | Potency [4] | Potency [6] | Potency [7] | Potency [8] | Potency [9] | Potency [10] | Potency [11] | Potency [13]

Cl[Si](Cl)(c1ccccc1)c1ccccc1
inactive: Potency [2] | Potency [14] | Potency [3] | Potency [16] | Potency [17] | Potency [6] | Potency [7] | Potency [8] | Potency [18] | Potency [9] | Potency [11] | Potency [12] | Potency [13]

Cc1ccc(O)c(N)c1
inactive: Potency [2] | Potency [3] | Potency [4] | Potency [5] | Potency [6] | Potency [7] | Potency [8] | Potency [10] | Potency [13]
active: Potency [11] 43.3 µM | Potency [12] 27.3 µM

C=CC(C)(CCC=C(C)C)OC=O (stereo not drawn)
inactive: Potency [2] | Potency [14] | Potency [16] | Potency [17] | Potency [4] | Potency [5] | Potency [6] | Potency [7] | Potency [8] | Potency [18] | Potency [9] | Potency [10] | Potency [11] | Potency [12] | Potency [13]

Cc1cc(=O)oc2cc(O)cc(O)c12
inactive: Potency [2] | Potency [14] | Potency [15] | Potency [16] | Potency [17] | Potency [5] | Potency [6] | Potency [7] | Potency [8] | Potency [19] | Potency [9] | Potency [13]

O=S(=O)(O)c1ccccc1/C=C/c1ccc(-c2ccc(/C=C/c3ccccc3S(=O)(=O)O)cc2)cc1
inactive: Potency [2] | Potency [14] | Potency [15] | Potency [16] | Potency [17] | Potency [4] | Potency [5] | Potency [6] | Potency [8] | Potency [18] | Potency [9] | Potency [10]

NC[C@H]1O[C@H](O[C@H]2[C@H](O[C@@H]3O[C@H](CO)[C@@H](O)[C@H]3O)C(O)[C@H](N)C[C@@H]2N)[C@H](N)[C@@H](O)[C@@H]1O (stereo partly drawn)
inactive: cytotoxicity [2] 11.3% [at 6.97 µM] | cytotoxicity increase [14] 7.9% [at 6.97 µM] | activity change, negative = cytotoxicity [16] 4.78% [at 6.97 µM] | activity change, negative = cytotoxicity [17] -3.38% [at 6.97 µM] | activity change [4] -6.01% [at 6.97 µM, hits give high values] | activity change, negative = cytotoxicity [5] 1.18% [at 6.97 µM] | cytotoxicity increase [6] 12.8% [at 6.97 µM] | activity change, negative = cytotoxicity [7] 2.08% [at 8.39 µM] | viability change, negative = cytotoxic [8] 2.91% [at 8.39 µM] | Potency [20] | activity change, negative = inhibition [9] -0.407% [at 8.39 µM] | activity change, negative = cytotoxicity [10] -0.0056% [at 8.39 µM] | viability change, negative = cytotoxic [11] 2.25% [at 8.39 µM] | activity change [13] -1.1% [at 8.39 µM, hits give high values]

CC1(C)CCC[C@]2(C)[C@H]3CCO[C@]3(C)CC[C@@H]12
inactive: Potency [2] | Potency [14] | Potency [3] | Potency [16] | Potency [17] | Potency [5] | Potency [6] | Potency [7] | Potency [8] | Potency [9] | Potency [10] | Potency [11] | Potency [12] | Potency [13]

C=C(C)C(=O)OCCCCCCCCCC
active: Potency [12] 54.9 µM
inactive: Potency [2] | Potency [14] | Potency [15] | Potency [16] | Potency [17] | Potency [5] | Potency [6] | Potency [8] | Potency [9] | Potency [13]

CC[C@H](C)COC(=O)/C=C/c1ccc(N=Cc2ccc(OC)cc2)cc1
inactive: Potency [2] | Potency [3] | Potency [4] | Potency [5] | Potency [6] | Potency [7] | Potency [8] | Potency [10] | Potency [11] | Potency [12] | Potency [13]
active: Potency [16] 21.8 µM
